Measurements: PubChem BioAssay (NCI)
The panel holds about 83,000 compounds, 20% with a hit somewhere; the sample as a whole holds those more often.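 Interpretation: 100, growth as untreated; towards 0, rising growth inhibition; 0, no net growth; 0 to -100, cell death. Compounds scoring below 10 were considered active.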 Values without a mark were called inactive. Calls of active or inactive are those of the source.

tested on: HL-60(TB) leukemia; assay: NCI-60 one-dose screen, 48 h (100 = growth as untreated, 0 = no growth, -100 = all killed); conditions: 10 µM unless noted

| SMILES | growth |
| --- | --- |
| COc1ccc(NC(=O)/C=C/c2ccc(Cl)c(Cl)c2)cn1 | 61.5% |
| O=C1OC(Oc2ccc(Br)cc2)(c2ccccc2)c2ccccc21 (stereo not given) | 120% |
| Cc1cccc2cc(/C=C/C(=O)/C=C/c3ccc(Cl)cc3)c(=O)[nH]c12 | 44.2% |
| COc1ccc(-c2cc3cnc4ccccc4c3oc2=O)cc1 | 94.2% |
| C=C(C)[C@@H]1CC[C@]2(C)[C@H](CC=C3[C@@H]4CC(C)(C)CC[C@]4(C=O)CC[C@]32C)[C@@]1(C)CCCN | -3.43% (active) |
| CSC1=CC(=O)c2ccccc2C1=O | -49.5% (active) |
| O=C(CCNC(=O)c1nc(-c2ccccc2)n(-c2ccc(Cl)cc2)n1)NO | 96.8% |
| O=C(O)Cc1cc(=O)[nH]n(-c2ccccc2)c1=O | 95.3% |
| CCOC(=O)C1=C(C)NC(SCc2nnc(-c3ccc(Cl)cc3)o2)=NC1c1ccc(Br)cc1 (stereo not given) | 22.5% |
| Nc1ncc(-c2ccc3ncnc(Nc4cccc(Cl)c4)c3c2)cn1 | 58.1% |
| Nc1nc(N)c2c(n1)NC(c1ccc3c(c1)OCO3)CC(c1cccc(Nc3ccncc3)c1)=N2 (stereo not given) | 57% |
| CSc1cc(SC)ncn1 | 101% |
| CCN(CC)CC[n+]1cc2cc(OC)c(OC)cc2c2ccc3cc4c(cc3c21)OCO4 | -33.5% (active) |
| Oc1[nH]c2ccc(Cl)cc2c1/C=c1/ccc2c(c1)N=C(c1ccc(F)cc1)N=2 | 51.5% |
| CSc1nc(=O)n(Cc2ccc(F)cc2)c(=O)n1Cc1ccc(C)cc1 | 90% |
| O=C1OC2(c3ccccc31)c1ccccc1-c1ccccc12 | 69.6% |
| CN(C)CCN1C(=O)c2cccc3c(N)ccc(c23)C1=O | -6.78% (active) |
| CC(C)C(C(=O)NCCN1CCOCC1)N1C(=O)/C(=C/c2ccc(Br)cc2)SC1=S (stereo not given) | 101% |
| c1ccc(C2CC(c3cccc(Nc4ccncc4)c3)=NN2c2ccccc2)cc1 (stereo not given) | -8.94% (active) |
| Nc1c(C(=O)Nc2ccccc2Cl)sc2nc3c(cc12)CN(Cc1ccccc1)CC3 | 75.6% |

| SMILES | growth |
| --- | --- |
| COc1ccc2c(c1)C(=O)/C(=C/c1ccc(OCC(=O)c3ccc(Cl)cc3)cc1)O2 | 70.2% |
| Cc1nc(N=C(N)N)nc2ccc3ccccc3c12 | 22.6% |
| CN1CCN(C(=O)C(C)(C)c2ccc(C(=O)Nc3cn4cc(-c5ccncc5)ccc4n3)cc2)CC1 | 7.51% (active) |
| CCCCCCC1(/C=N/NC(N)=O)NC(=O)NC1=O (stereo not given) | 96.7% |
| CC1(C)C(=O)CC[C@]2(C)[C@H]3C(=O)C=C4[C@@H]5C[C@@](C)(C(=O)NCCNCCN)CC[C@]5(C)CC[C@@]4(C)[C@]3(C)CC[C@@H]12 | 90.1% |
| Clc1ccc(/C=C/c2cc(N3CCOCC3)c3cc(Cl)c(Cl)cc3n2)cc1 | -16.3% (active) |
| N[C@H](C(=O)O)[C@@H]1CC(Cl)=NO1 | 34.9% [20 µM] |
| O=C(Nc1nc2ccc(C(F)(F)F)cc2s1)c1cc(Cl)ccc1O | -54.4% (active) |
| COC1C(O)CC(OC2CC(OC3CC(O[C@@H]4C(=O)c5c(cc6cc(OC7CC(OC8CC(O)C(O)C(C)O8)C(O)C(C)O7)c(C)c(O)c6c5O)CC4[C@H](OC)C(=O)O)OC(C)C3O)OC(C)C2O)OC1C (stereo not given in full) | 60.5% |
| CCOC(=O)CC1CSC(N/N=C/c2ccc(F)c(Br)c2)=N1 (stereo not given) | 93.6% |
| O=P([O-])(O)OP(=O)([O-])O.[NH-][C@H]1CCCC[C@@H]1[NH-].[OH-].[OH-].[Pt+4] | 111% |
| N#C/C(=C(/O)CCCO)c1nc2ccccc2c(=O)[nH]1 | 102% |
| COc1ccc(CN2C(=O)/C(=C\c3cc(OC)c(OC)c(OC)c3)c3cc(OC)ccc32)cc1 | -27.2% (active) |
| CCn1c(CSc2nc3ccccc3c(=O)n2CCc2ccccc2)n[nH]c1=S | 90.9% |
| CC1O[C@@H](OC2[C@H](OC(=O)/C=C/c3ccc(O)c(O)c3)C(COC3O[C@H](C)C(O)C(O)[C@@H]3O)O[C@@H](OCCc3ccc(O)c(O)c3)[C@H]2O)[C@@H](O)C(O)[C@H]1O (stereo not given in full) | 103% |
| COc1ccc(Nc2c3ccccc3nc3ccccc23)cc1 | 12.8% |
| C#CCn1c(C)cc(C)c(C#N)c1=O | 101% |
| COc1c(O)cc2oc3cc(O[C@@H]4OC(C)[C@@H](O)[C@H](O)C4O)c(CC=C(C)C)c(O)c3c(=O)c2c1CC=C(C)C (stereo not given in full) | 90.4% |
| COc1ccc(/C=C(\C#N)n2nnc3cc(F)c(F)cc32)cc1 | 13.8% |
| Nc1c(C(=O)Nc2ccncc2)sc2nc3c(cc12)CCCCCCCC3 | -54.9% (active) |
